{"source": "the antibiotic and cytotoxicity screens of Wong et al. (2023)", "note": "In all, about 39,000 compounds went through this assay and about 1,500 (3.8%) were called active. Only a selection was taken, and actives are over-represented in it overall.", "data": [{"system": "HSkMC (human skeletal muscle cells)", "experiment": "cytotoxicity call (relative viability < 0.9)", "settings": "10 µM", "values": [{"smiles": "C[C@@H]1CN([C@H](C)CO)C(=O)Cc2cc(NC(=O)CCCCCC(=O)Nc3ccccc3N)ccc2O[C@H]1CN(C)Cc1ccc(-c2ccccc2)cc1", "cytotoxicity call": "inactive"}, {"smiles": "COc1ccc(S(=O)(=O)N2c3ccc(Cl)cc3[C@](O)(c3ccccc3Cl)[C@@H]2C(=O)N2CCC[C@H]2C(N)=O)cc1OC", "cytotoxicity call": "inactive"}, {"smiles": "CN(C)C/C=C/C(=O)Nc1ccc(C(=O)Nc2cccc(Nc3ncc(Cl)c(-c4c[nH]c5ccccc45)n3)c2)cc1", "cytotoxicity call": "active"}, {"smiles": "COc1ccc(NC(=O)Nc2cccc3c2O[C@@H](CN(C)C(=O)Nc2ccc(C(F)(F)F)cc2)[C@@H](C)CN([C@@H](C)CO)C3=O)cc1", "cytotoxicity call": "inactive"}, {"smiles": "Cc1ccc(S(=O)(=O)N[C@H]2CC[C@@H](CC(=O)N3CCC(Cc4ccccc4)CC3)O[C@H]2CO)cc1", "cytotoxicity call": "inactive"}, {"smiles": "Clc1ccc(C(Cn2ccnc2)OCc2ccsc2Cl)c(Cl)c1", "note": "(centres undefined)", "cytotoxicity call": "inactive"}, {"smiles": "C[C@@H]1CN([C@H](C)CO)C(=O)c2cc(NC(=O)Cn3cnnn3)ccc2O[C@@H]1CN(C)Cc1ccc(Oc2ccccc2)cc1", "cytotoxicity call": "inactive"}, {"smiles": "C[C@H](CO)N1C[C@H](C)[C@@H](CN(C)C(=O)C2CCCCC2)OCCCC[C@H](C)Oc2ccc(NC(=O)Cc3ccccc3)cc2C1=O", "cytotoxicity call": "inactive"}, {"smiles": "C[C@@H]1CN([C@@H](C)CO)C(=O)c2cc(NC(=O)Cc3ccccc3)ccc2O[C@@H](C)CCCCO[C@@H]1CN(C)C(=O)Nc1cccc2ccccc12", "cytotoxicity call": "inactive"}, {"smiles": "C[C@H](CO)N1C[C@H](C)[C@@H](CN(C)CC2CCCCC2)Oc2c(NC(=O)Nc3ccc(C(F)(F)F)cc3)cccc2C1=O", "cytotoxicity call": "active"}, {"smiles": "CC(C)(O)CC(=O)NCCn1ccc2ncnc(Nc3ccc(Oc4cccc(C(F)(F)F)c4)c(Cl)c3)c21", "cytotoxicity call": "inactive"}, {"smiles": "COc1ccc(C#Cc2cnc3c(c2)C(=O)N([C@H](C)CO)C[C@@H](C)[C@@H](CN(C)C(=O)CC2CC2)O3)cc1", "cytotoxicity call": "inactive"}, {"smiles": "C[C@@H]1CN([C@@H](C)CO)C(=O)c2c(c3ccccc3n2C)-c2ccccc2CO[C@H]1CN(C)C(=O)c1cc(Cl)cc(Cl)c1", "cytotoxicity call": "inactive"}, {"smiles": "CCCCc1oc2ccc(NS(C)(=O)=O)cc2c1C(=O)c1ccc(OCCCN(CCCC)CCCC)cc1.Cl", "cytotoxicity call": "active"}, {"smiles": "C[C@@H]1CCCCO[C@H](CN(C)C(=O)Nc2ccc(C(F)(F)F)cc2)[C@H](C)CN([C@@H](C)CO)C(=O)c2cc(NS(=O)(=O)c3ccc(Cl)cc3)ccc2O1", "cytotoxicity call": "inactive"}, {"smiles": "CC(C)(C)C(=O)N1CCNCC1", "cytotoxicity call": "inactive"}, {"smiles": "Cc1ccc(S(=O)(=O)Nc2ccc3c(c2)CC(=O)N([C@@H](C)CO)C[C@H](C)[C@@H](CN(C)Cc2ccc(-c4ccccc4)cc2)O3)cc1", "cytotoxicity call": "active"}, {"smiles": "COc1ccc([Si](C)(C)[C@@H]2[C@@H](CCn3cc([C@H](O)c4ccccc4)nn3)O[C@]3(C(=O)N(C)c4c(Br)cc(C)cc43)[C@H]2C)cc1", "cytotoxicity call": "active"}, {"smiles": "C[C@H]1CCCCO[C@H](CN(C)Cc2ccc(C(F)(F)F)cc2)[C@@H](C)CN([C@@H](C)CO)C(=O)c2cc(N(C)C)ccc2O1", "cytotoxicity call": "inactive"}, {"smiles": "COc1ccc(CN(C)C[C@H]2OCCCC[C@@H](C)Oc3ccc(NS(=O)(=O)c4ccc(OC)cc4)cc3C(=O)N([C@@H](C)CO)C[C@@H]2C)cc1", "cytotoxicity call": "inactive"}, {"smiles": "Cn1c(CN)nc2ccccc2c1=O", "cytotoxicity call": "inactive"}, {"smiles": "CC(=O)N1CCO[C@H]2CCN(C(=O)c3cn(C)cn3)C[C@H]21", "cytotoxicity call": "inactive"}, {"smiles": "Cn1cnc(S(=O)(=O)N[C@H]2CC[C@@H](CC(=O)N3CCN(c4ccccc4)CC3)O[C@H]2CO)c1", "cytotoxicity call": "inactive"}, {"smiles": "COc1ccc(CN(C)C[C@H]2OCCCC[C@H](C)Oc3ccc(NC(=O)Cc4ccccc4)cc3C(=O)N([C@@H](C)CO)C[C@H]2C)cc1", "cytotoxicity call": "inactive"}, {"smiles": "O=C(C[C@@H]1C[C@@H]2c3cc(NS(=O)(=O)c4ccc(F)cc4)ccc3O[C@@H]2[C@@H](CO)O1)NC1CCCC1", "cytotoxicity call": "inactive"}, {"smiles": "O=C(C1=C[C@H](c2ccsc2)C[C@H](OCCCCO)O1)N1CCN(Cc2ccc3c(c2)OCO3)CC1", "cytotoxicity call": "inactive"}, {"smiles": "C[C@@H]1CN([C@H](C)CO)C(=O)c2cc(NC(=O)Nc3cccc4ccccc34)ccc2O[C@H]1CN(C)Cc1ccccc1", "cytotoxicity call": "inactive"}, {"smiles": "COC[C@@H](C)NC(=O)C1CN(C(C)=O)C1", "cytotoxicity call": "inactive"}, {"smiles": "COc1ccc2c3c([nH]c2c1)[C@H](CO)N(C[C@]13CCN(CC1)CC1CCCC1)C(=O)Nc1cccc(c1)F", "cytotoxicity call": "inactive"}, {"smiles": "Cc1cccc(S(=O)(=O)N2C[C@H](O)COC[C@H]3O[C@H](CC(=O)NCc4ccncn4)CC[C@@H]32)c1", "cytotoxicity call": "inactive"}, {"smiles": "C[C@H](CO)N1C[C@H](C)[C@@H](CN(C)Cc2ccc(Cl)c(Cl)c2)Oc2ccc(NS(=O)(=O)c3ccc(Cl)cc3)cc2C1=O", "cytotoxicity call": "active"}, {"smiles": "COc1ccc(S(=O)(=O)Nc2ccc3c(c2)C(=O)N([C@H](C)CO)C[C@H](C)[C@H](CN(C)C(=O)Nc2c(C)noc2C)OCCCC[C@H](C)O3)cc1", "cytotoxicity call": "inactive"}, {"smiles": "COc1ccc(NC(=O)N(C)C[C@H]2OCc3cnnn3CCCC(=O)N([C@H](C)CO)C[C@@H]2C)c(OC)c1", "cytotoxicity call": "inactive"}, {"smiles": "COc1ccc(S(=O)(=O)N(C)C[C@@H]2Oc3ccc(NC(=O)Nc4cccc5c4CCCC5)cc3CC(=O)N([C@@H](C)CO)C[C@@H]2C)cc1Cl", "cytotoxicity call": "inactive"}, {"smiles": "C[C@@H]1CN([C@H](C)CO)C(=O)Cc2cc(NC(=O)Nc3ccc(C(F)(F)F)cc3)ccc2O[C@H]1CN(C)Cc1ccccc1", "cytotoxicity call": "active"}, {"smiles": "COc1ccccc1CNC(=O)C[C@@H]1C[C@@H]2c3cc(NC(=O)Nc4ccc(C(F)(F)F)cc4)ccc3O[C@@H]2[C@@H](CO)O1", "cytotoxicity call": "inactive"}, {"smiles": "COCCNC(=O)C[C@H]1CC[C@H]2[C@@H](COC[C@@H](O)CN2C(=O)Nc2ccc3c(c2)OCO3)O1", "cytotoxicity call": "inactive"}, {"smiles": "CNC[C@H]1OCCCC[C@@H](C)Oc2ccc(NC(=O)c3ccncc3)cc2C(=O)N([C@@H](C)CO)C[C@H]1C", "cytotoxicity call": "inactive"}, {"smiles": "COc1ccc([Si](C)(C)[C@H]2[C@H](CCO)O[C@@]3(C(=O)N(Cc4ccc(N(C=O)c5ccccc5)cc4)c4ccccc43)[C@@H]2C)cc1", "cytotoxicity call": "inactive"}, {"smiles": "N=C(N)SCc1csc(N)n1", "cytotoxicity call": "inactive"}, {"smiles": "Cc1ccc(S(=O)(=O)N(C)C[C@@H]2Oc3ccc(NC(=O)Cn4cnnn4)cc3CC(=O)N([C@@H](C)CO)C[C@H]2C)cc1", "cytotoxicity call": "inactive"}]}]}
